Assay outcomes: PubChem BioAssay, The Scripps Research Institute Molecular Screening Center
Hits are enriched below; roughly 0.9% of the tested compounds scored in any of these assays.
PPARg SRC-1 ag = agonists of human PPARgamma SRC-1 coactivator recruitment; P37231; PPARgamma-SRC-1 coactivator recruitment biochemical assay; activation, % at 8 µM; 200,000 tested, 0.41% active; in the data active means activation above about 19%;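 further: 0% = DMSO and 100% = reference agonist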
Target sequence (P37231 whole entry, looked up): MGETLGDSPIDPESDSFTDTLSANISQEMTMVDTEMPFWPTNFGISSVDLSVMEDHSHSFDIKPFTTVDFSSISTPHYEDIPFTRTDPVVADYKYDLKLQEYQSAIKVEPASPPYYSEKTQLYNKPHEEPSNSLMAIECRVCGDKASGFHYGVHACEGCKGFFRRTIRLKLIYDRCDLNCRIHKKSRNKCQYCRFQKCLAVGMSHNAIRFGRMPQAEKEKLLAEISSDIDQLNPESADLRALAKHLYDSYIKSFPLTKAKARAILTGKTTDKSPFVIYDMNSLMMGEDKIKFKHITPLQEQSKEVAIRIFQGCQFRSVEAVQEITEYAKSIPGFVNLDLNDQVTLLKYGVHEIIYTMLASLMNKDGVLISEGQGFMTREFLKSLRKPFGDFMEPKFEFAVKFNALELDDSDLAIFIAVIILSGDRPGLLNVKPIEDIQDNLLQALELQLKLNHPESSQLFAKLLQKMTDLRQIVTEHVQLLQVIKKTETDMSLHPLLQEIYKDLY
PPARg SRC-3 ag = agonists of human PPARgamma SRC-3 coactivator recruitment. P37231. biochemical PPARgamma/SRC-3 coactivator recruitment assay. activation, % at 8 µM. 200,000 tested, 0.26% active; in the data active means activation above about 23%;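 further: 0% = DMSO and 100% = reference agonist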
SRC1 TRFRET art = flags TR-FRET format artefacts in PPARgamma SRC-1 recruitment agonist screen; TR-FRET ratio at 8 µM; 99,000 tested, 0.34% active; TR-FRET detection artefact counter-screen, emission ratio; active compounds read high; in the data active means TR-FRET ratio above about 2300
TR-FRET SRC-2 ct = counter-screen for PPARgamma SRC-2 recruitment agonists: TR-FRET artefact; active compounds read high; 200,000 tested, 0.4% active; TR-FRET ratio at 8 µM; AID 1049
PPARg SRC-2 ag = promotes SRC-2 coactivator recruitment by human PPARgamma. P37231. PPARgamma LBD-SRC-2 recruitment, biochemical. AID 1032. activation, % at 8 µM. 200,000 tested, 0.34% active; in the data active means activation above about 22%;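 further: 0% = vehicle and 100% = reference agonist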
SRC3 TRFRET art = TR-FRET artefact, counter-screen to PPARgamma/SRC-3 agonist assay | AID 1048 | TR-FRET ratio at 8 µM | 99,000 tested, 0.39% active | PPARgamma/SRC-3 format; active compounds read high
An asterisk follows results filed as active; . = not tested or not shown. Unless noted, no stated cut-off is given here; in the data, active means TR-FRET ratio above about 2000; inactive means the rest.

SMILES	PPARg SRC-1 ag	PPARg SRC-3 ag	SRC1 TRFRET art	TR-FRET SRC-2 ct	PPARg SRC-2 ag	SRC3 TRFRET art
CCOc1cccc2cc(C(=O)Nc3ccccc3-c3ccccc3)c(=O)oc12	-4.1	0.6	1745	1460	-9.0	1345
FC(F)Oc1ccc(NC(=S)NCc2ccccc2)cc1	-1.5	-1.9	1600	1417	-8.0	1564
CCCCCc1c(O)nc(SCCN2CCOCC2)[nH]c1=O	-0.8	-1.6	1828	1585	-3.8	1487
Cc1cc(=O)[nH]c2c1c(C)nn2C1CCCC1	7.2	4.1	.	4512*	73.5*	.
Cc1cc(C(=O)CSc2nn3c(=O)c(C(C)(C)C)nnc3s2)c(C)n1C	5.0	5.2	1921	1771	10.4	1571
CCn1c2ccccc2c2cc(NC(=O)CC(C)=O)ccc21	-0.9	6.9	1579	1776	11.3	1713
CCn1c(C)cc(/C=C2\NC(=O)N(CC(=O)Nc3ccc(F)cc3)C2=O)c1C	10.0	5.0	2342*	1533	13.1	1608
O=C(Nc1cc(S(=O)(=O)N2CCOCC2)ccc1N1CCCC1)c1ccc2c(c1)S(=O)(=O)c1ccccc1C2=O	-1.2	0.0	2072	1978*	4.2	1512
FC(F)(F)c1nc(=S)c2ccccc2[nH]1	22.6*	21.3	2370*	2366*	26.6*	2198*
CN(C)S(=O)(=O)c1cccc(NC(=O)COC(=O)c2cc(-c3cccc(Br)c3)nc3ccccc23)c1	4.3	25.5*	2585*	2575*	8.2	3725*
COC(=O)c1sccc1NC(=O)c1ccc(Br)s1	43.4*	14.0	.	1947	10.4	.
Cc1cc(N/N=C/c2ccc([N+](=O)[O-])o2)nc2ccccc12	11.4	8.7	1831	1789	9.9	2083*
COc1cccc(Nc2nnc(SCC3CCCCO3)s2)c1 (stereo not drawn)	-4.4	6.7	1883	2017*	-0.8	1663
COc1ccccc1OCc1ccc(C(=O)Nc2ccc(Cl)cn2)o1	5.0	-0.7	1620	1650	-0.6	1427
Oc1ccc(NCc2ccccc2OCc2ccccc2)cc1	-9.9	9.4	2043	2166*	28.8*	1728
CCOC(=O)C1=C(N)Oc2cc(O)ccc2C1c1cccc([N+](=O)[O-])c1 (stereo not drawn)	3.3	-3.4	1650	1655	-1.1	1570
COc1ccc(N2CCN(C(=O)Cc3ccc(S(=O)(=O)N4CCOCC4)s3)CC2)cc1	-0.5	-2.5	1540	1555	-7.5	1571
Brc1ccc(-c2csc(N/N=C/c3ccco3)n2)cc1	3.4	1.3	1707	1757	22.0*	1608
CCOC(=O)CCNC(=O)Nc1ccc2nc(C)n(Cc3cccc(Cl)c3)c(=O)c2c1	17.5	17.4	.	1989*	9.0	.
CN1CCS/C1=C\C=C1/SC(=S)N(CC(=O)O)C1=O	24.4*	8.7	2228	1733	5.8	1783
CN(c1ccccc1)S(=O)(=O)c1cccc(NC(=O)CSc2ncc(C(F)(F)F)cc2Cl)c1	-6.7	-0.7	1660	1449	8.7	1486
O=C1C(=O)c2ccc(-c3ccccc3)cc2-c2ccccc21	0.8	-3.2	.	1525	-2.6	.
N#Cc1c(-c2ccco2)nc(SCC(=O)Nc2cccc(Cl)c2)[nH]c1=O	17.9	22.3	.	2164*	19.7	.
Cc1cc(C)c(C#N)c(SCc2cc3c(cc2Cl)OCO3)n1	3.3	-5.1	.	2388*	56.1*	.
CCOC(=O)c1sc2nc(C)n(N)c(=O)c2c1C	8.7	6.1	1913	1780	5.8	1653
SMILES	PPARg SRC-1 ag	PPARg SRC-3 ag	SRC1 TRFRET art	TR-FRET SRC-2 ct	PPARg SRC-2 ag	SRC3 TRFRET art
N#Cc1c2c(c(-c3ccccc3Cl)[nH]c1=S)CCCC2	40.4*	21.3	3189*	2762*	43.7*	2745*
O=S(=O)(c1ccccc1)c1nc(-c2ccco2)oc1N1CCOCC1	26.1*	2.9	.	1561	5.1	.
O=C(Oc1ccc(Cl)c2cccnc12)N1CCCCC1	1.6	-2.6	1483	1472	3.2	1816
Cc1ccc(S(=O)(=O)N2CCCCC2)cc1NC(=O)CSc1ncnc2ccccc12	1.6	4.2	1882	1581	-2.4	1694
COc1ccccc1N1CCN(C(=O)COc2ccc(S(=O)(=O)NC(C)(C)C)cc2)CC1	16.9	6.9	1698	1416	0.0	1754
O=C1OCCC1Sc1nnc(-c2ccc(Br)cc2)o1 (stereo not drawn)	2.6	2.4	.	1523	23.9*	.
CCOCC(=O)Nc1ccccc1C(=O)O	0.6	0.9	1647	1404	2.6	1677
COc1cccc(-c2ccc(C#N)c(SCC(=O)NCc3ccco3)n2)c1	15.8	9.5	2097	1980*	5.6	1969
Cc1c(C(=O)OCC(=O)c2ccc3c(c2)OCCO3)oc2ccccc12	7.5	-1.2	.	2066*	-4.0	.
CSc1nc2ccc3nc(NC(=O)c4ccc(Cl)s4)sc3c2s1	12.9	2.5	.	1620	-1.1	.
Cc1nc2ccccc2c(=O)n1NC(=O)c1ccco1	-1.5	7.2	.	2082*	12.0	.
COC(=O)c1ccc2c(=O)n(-c3ccccc3)c(=S)[nH]c2c1	0.8	-0.3	1949	1472	0.3	1579
Nc1ccc(Sc2cnn(-c3ccccc3)c(=O)c2Cl)cc1	7.6	-1.8	.	1527	6.0	.
COc1ccc(/C=N/Nc2ncnc3sc4c(c23)CCCC4)cc1OC	5.2	1.2	1801	1369	-9.3	1445
Cc1ccc(-c2[nH]c(=S)[nH]c(=O)c2C#N)cc1	-18.3	17.8	2571*	2179*	-4.0	2293*
FC(F)(F)c1cccc(NC(=S)NCc2ccc(Cl)cc2)c1	6.3	6.5	1768	1667	3.2	2072*
CC(=O)CSc1ccc(-c2nc3cc(C)c(C)cc3[nH]2)cn1	-1.7	-0.3	1783	1502	0.1	1677
Cc1cc(OCC(=O)Nc2cc(-c3nn4c(C)nnc4s3)ccc2C)ccc1Cl	88.7*	0.4	.	1568	-5.2	.
Fc1ccc(N2Cc3ccsc3C=N2)cc1	-5.8	-3.1	1819	1651	-6.5	1392
Cc1nc2ccc(-c3nc4ccc(N)cc4[nH]3)cc2[nH]1	19.7	11.5	2025	1684	13.4	2163*
CCOC(=O)c1[nH]c2ccccc2c1NC(=O)Nc1ccc(OC)cc1	8.1	18.0	.	1752	5.2	.
O=S(=O)(c1ccccc1)c1cnn2c(C(F)(F)F)cc(-c3ccc(F)cc3)nc12	21.3*	5.2	.	1524	3.9	.
COc1ccc(O)c(C(=O)c2cc(C#N)c(=O)n(Cc3ccccc3)c2)c1	11.1	5.5	1656	1613	1.6	1633
N#CC(C#N)=c1ccc2c(c1)NC1(CCCCC1)N=2	39.3*	29.4*	.	1919	28.1*	.
CCOc1ccccc1Nc1nnc(SCC(=O)Nc2cccc(S(=O)(=O)NC3=NCCCCC3)c2)s1	-5.0	-4.5	1850	1424	-2.2	1671
COc1cccc(-c2csc(N3CCN(C(=S)Nc4ccccc4OC)CC3)n2)c1	4.4	1.7	.	2307*	5.0	.
CC(=O)OCC1(C)CN(c2ccccc2)N(C(=O)c2ccc(F)cc2)C1=O (stereo not drawn)	8.9	-3.6	1823	1746	-0.2	1501
